# Test results taken from PubChem BioAssay.
# “And” between values parts separate entries of the source, which are not always exact repeats. Equal values may be shown once. The source made the active and inactive calls. How the calls were made is not given here.
# Assay: ICB984 medulloblastoma cell growth inhibition, synergistic combos for chromothripsis tumors, cisplatin or BGB combos (AID 1671451);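 further: cells exposed for 96 hours before readout; 0% = vehicle DMSO and 100% = killing by high DMSO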
# Conditions: ICB984 medulloblastoma cells, drug combinations, BGB IC40 combo, at 0.005 µM, stronger effect = higher value
row,SMILES,inhibition
1,COc1ccccc1S(=O)(=O)Nc1ccc2c(c1)CN(C)C(=O)N2,-32.2%
2,Cc1cc(C#N)cc(C)c1Oc1nc(Nc2ccc(C#N)cc2)nc(N)c1Br,-12.8%
3,Nc1ncn(C2OC(CO)C(O)C2O)c(=O)n1 (stereo not drawn),-4.47%
4,Cc1cc(C)c(Nc2ccnc(Nc3ccc(C#N)cc3)n2)c(C)c1,-27.4%
5,COc1ccc(CC(N)C(=O)NC2C(CO)OC(n3cnc4c(N(C)C)ncnc43)C2O)cc1 (stereo not drawn),37% and 55.6%
6,O=c1ccn(C2OC(CO)C(O)C2O)c(=O)[nH]1 (stereo not drawn),6.25% and -39.4%
7,CC=C1NC(=O)C2CSSCCC=CC(CC(=O)NC(C(C)C)C(=O)N2)OC(=O)C(C(C)C)NC1=O (stereo not drawn),97.9% and 97.5%
8,CN(C)CC(=O)Nc1ccc2[nH]c(=O)c3ccccc3c2c1,-17% and -47.2% and -17.2%
9,CC1OC(n2cc(F)c(=O)[nH]c2=O)C(O)C1O (stereo not drawn),-26.6%
10,Nc1ccn(C2OC(CO)C(O)C2(F)F)c(=O)n1 (stereo not drawn),-5.04% and 4.53% and 16%
11,Cc1cn(C2CC(N=[N+]=[N-])C(CO)O2)c(=O)[nH]c1=O (stereo not drawn),-37.8% and -34.3%
12,CC(C=CC(=O)NO)=CC(C)C(=O)c1ccc(N(C)C)cc1 (stereo not drawn),90.3%
13,NC(=S)NN=Cc1ncccc1N,-38.2%
14,CC(C)(C#N)c1ccc(N2C(=O)OCc3cnc4ccc(-c5cnc6ccccc6c5)cc4c32)cc1,-8.9%
15,CC1CN(c2c(F)c(N)c3c(=O)c(C(=O)O)cn(C4CC4)c3c2F)CC(C)N1 (stereo not drawn),11%
16,CCCCN(Cc1ccc(C(=O)NO)cc1)C(=O)Nc1ccccc1,-48.5% and 3.88%
17,O=c1[nH]cnc2c1ncn2C1OC(CO)C(O)C1O (stereo not drawn),-26.4% and -10.8%
18,Cc1cc(C=CC#N)cc(C)c1Nc1ccnc(Nc2ccc(C#N)cc2)n1,-17%
19,CC(Oc1cc(-c2cnn(C3CCNCC3)c2)cnc1N)c1c(Cl)ccc(F)c1Cl (stereo not drawn),-17.8%
20,O=C(O)c1cc2cccc([N+](=O)[O-])c2[nH]1,-62.5%
21,O=c1[nH]c(=O)n(C2CC(O)C(CO)O2)cc1I (stereo not drawn),-20.9%

# Same assay, conditions: ICB984 medulloblastoma cells, drug combinations, BGB IC40 combo, at 0.05 µM, stronger effect = higher value
row,SMILES,inhibition
1,COc1ccccc1S(=O)(=O)Nc1ccc2c(c1)CN(C)C(=O)N2,2.94%
2,Cc1cc(C#N)cc(C)c1Oc1nc(Nc2ccc(C#N)cc2)nc(N)c1Br,-9.57%
3,Nc1ncn(C2OC(CO)C(O)C2O)c(=O)n1 (stereo not drawn),64.1%
4,Cc1cc(C)c(Nc2ccnc(Nc3ccc(C#N)cc3)n2)c(C)c1,-8.56%
5,COc1ccc(CC(N)C(=O)NC2C(CO)OC(n3cnc4c(N(C)C)ncnc43)C2O)cc1 (stereo not drawn),100%
6,O=c1ccn(C2OC(CO)C(O)C2O)c(=O)[nH]1 (stereo not drawn),-7.22% and -39.4%
7,CC=C1NC(=O)C2CSSCCC=CC(CC(=O)NC(C(C)C)C(=O)N2)OC(=O)C(C(C)C)NC1=O (stereo not drawn),97% and 97.5%
8,CN(C)CC(=O)Nc1ccc2[nH]c(=O)c3ccccc3c2c1,-0.058% and 4.16% and -0.711%
9,CC1OC(n2cc(F)c(=O)[nH]c2=O)C(O)C1O (stereo not drawn),-7.54%
10,Nc1ccn(C2OC(CO)C(O)C2(F)F)c(=O)n1 (stereo not drawn),26% and 33.4% and 30.2%
11,Cc1cn(C2CC(N=[N+]=[N-])C(CO)O2)c(=O)[nH]c1=O (stereo not drawn),-19.4% and -8.93%
12,CC(C=CC(=O)NO)=CC(C)C(=O)c1ccc(N(C)C)cc1 (stereo not drawn),97.7%
13,NC(=S)NN=Cc1ncccc1N,-31.3%
14,CC(C)(C#N)c1ccc(N2C(=O)OCc3cnc4ccc(-c5cnc6ccccc6c5)cc4c32)cc1,30.5%
15,CC1CN(c2c(F)c(N)c3c(=O)c(C(=O)O)cn(C4CC4)c3c2F)CC(C)N1 (stereo not drawn),-1.88%
16,CCCCN(Cc1ccc(C(=O)NO)cc1)C(=O)Nc1ccccc1,19.3% and 30.6%
17,O=c1[nH]cnc2c1ncn2C1OC(CO)C(O)C1O (stereo not drawn),-29.3% and -11.3%
18,Cc1cc(C=CC#N)cc(C)c1Nc1ccnc(Nc2ccc(C#N)cc2)n1,-41.8%
19,CC(Oc1cc(-c2cnn(C3CCNCC3)c2)cnc1N)c1c(Cl)ccc(F)c1Cl (stereo not drawn),44.6%
20,O=C(O)c1cc2cccc([N+](=O)[O-])c2[nH]1,-61%
21,O=c1[nH]c(=O)n(C2CC(O)C(CO)O2)cc1I (stereo not drawn),-13.7%

# Same assay, conditions: ICB984 medulloblastoma cells, drug combinations, at 0.5 µM, stronger effect = higher value
row,SMILES,inhibition
1,COc1ccccc1S(=O)(=O)Nc1ccc2c(c1)CN(C)C(=O)N2,-27.9% (inactive)
2,Cc1cc(C#N)cc(C)c1Oc1nc(Nc2ccc(C#N)cc2)nc(N)c1Br,-33.3% (inactive)
3,Nc1ncn(C2OC(CO)C(O)C2O)c(=O)n1 (stereo not drawn),-14.1% (inactive)
4,Cc1cc(C)c(Nc2ccnc(Nc3ccc(C#N)cc3)n2)c(C)c1,-22.9% (inactive)
5,COc1ccc(CC(N)C(=O)NC2C(CO)OC(n3cnc4c(N(C)C)ncnc43)C2O)cc1 (stereo not drawn),-26.8% (inactive) and -23.9% (inactive)
6,O=c1ccn(C2OC(CO)C(O)C2O)c(=O)[nH]1 (stereo not drawn),-8.08% (inactive) and -24.1% (inactive)
7,CC=C1NC(=O)C2CSSCCC=CC(CC(=O)NC(C(C)C)C(=O)N2)OC(=O)C(C(C)C)NC1=O (stereo not drawn),-17.2% (inactive) and 63.7% (inactive)
8,CN(C)CC(=O)Nc1ccc2[nH]c(=O)c3ccccc3c2c1,-28.4% (inactive) and -20.4% (inactive) and -5.86% (inactive)
9,CC1OC(n2cc(F)c(=O)[nH]c2=O)C(O)C1O (stereo not drawn),-15.5% (inactive)
10,Nc1ccn(C2OC(CO)C(O)C2(F)F)c(=O)n1 (stereo not drawn),-22.9% (inactive) and -37.1% (inactive) and -18.5% (inactive)
11,Cc1cn(C2CC(N=[N+]=[N-])C(CO)O2)c(=O)[nH]c1=O (stereo not drawn),-42.3% (inactive) and -13.3% (inactive)
12,CC(C=CC(=O)NO)=CC(C)C(=O)c1ccc(N(C)C)cc1 (stereo not drawn),-36.8% (inactive)
13,NC(=S)NN=Cc1ncccc1N,-16.4% (inactive)
14,CC(C)(C#N)c1ccc(N2C(=O)OCc3cnc4ccc(-c5cnc6ccccc6c5)cc4c32)cc1,-29.7% (inactive)
15,CC1CN(c2c(F)c(N)c3c(=O)c(C(=O)O)cn(C4CC4)c3c2F)CC(C)N1 (stereo not drawn),7.87% (inactive)
16,CCCCN(Cc1ccc(C(=O)NO)cc1)C(=O)Nc1ccccc1,-22.3% (inactive) and 1.78% (inactive)
17,O=c1[nH]cnc2c1ncn2C1OC(CO)C(O)C1O (stereo not drawn),-22.2% (inactive) and -24.4% (inactive)
18,Cc1cc(C=CC#N)cc(C)c1Nc1ccnc(Nc2ccc(C#N)cc2)n1,-20.3% (inactive)
19,CC(Oc1cc(-c2cnn(C3CCNCC3)c2)cnc1N)c1c(Cl)ccc(F)c1Cl (stereo not drawn),-13.1% (inactive)
20,O=C(O)c1cc2cccc([N+](=O)[O-])c2[nH]1,-39.2% (inactive)
21,O=c1[nH]c(=O)n(C2CC(O)C(CO)O2)cc1I (stereo not drawn),-8.85% (inactive)
